Measured values reported in PubChem BioAssay (NCI).
This is part of a sample that, as a whole, favours compounds with a hit. Of some 79,000 tested, about 15% had one in any assay. Calls of active or inactive are those of the source. No stated cut-off is given here; in the data, active means growth inhibition above about 70%; inactive means the rest.

What was measured:
[1] = NCI Yeast Anticancer Drug Screen. Data for the rad52 strain (AID 147);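 further: 0% = growth of vehicle-treated control cultures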; details: S. cerevisiae rad52 mutant growth inhibition, hits give high values
How it was run: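 Genetically altered yeast (DNA damage repair defect) treated with compound; inhibition calculated relative to vehicle.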

[2] = NCI Yeast Anticancer Drug Screen. Data for the wt1 strain (AID 149);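 further: 0% = growth of vehicle-treated wt1 cultures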; details: S. cerevisiae wt1 strain (SPY 50644) growth inhibition, hits give high values
How it was run: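 Measured: growth of wt1 yeast under compound versus vehicle treatment, reported as inhibition.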

[3] = NCI Yeast Anticancer Drug Screen. Data for the rad50EPP+ strain (AID 151);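 further: 0% = growth of vehicle-treated control cultures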; details: S. cerevisiae rad50 mutant strain, hits give high values
How it was run: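 Strain rad50EPP+; compound exposure; % growth inhibition vs vehicle.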

[4] = NCI Yeast Anticancer Drug Screen. Data for the rad50 strain (AID 155);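 further: 0% = growth of vehicle-only cultures of the same strain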; details: S. cerevisiae rad50 strain growth inhibition, hits give high values
How it was run: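 Growth of the mutant yeast was measured after compound exposure and referenced to vehicle-treated cultures.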

[5] = NCI Yeast Anticancer Drug Screen. Data for the mec2-1 strain (AID 157); details: S. cerevisiae mec2-1 strain, hits give high values
How it was run: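 Cells of the genetically defined mec2-1 yeast strain are incubated with test compound. Inhibition of growth is calculated against vehicle-treated controls.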

[6] = NCI Yeast Anticancer Drug Screen. Data for the sgs1 mgt1 strain (AID 161);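 further: 0% = growth of cultures given vehicle only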; details: S. cerevisiae sgs1 mgt1 strain, hits give high values
How it was run: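 Mutant yeast exposed to compound; growth scored against vehicle-only wells.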

[7] = NCI Yeast Anticancer Drug Screen. Data for the cln2 rad14 strain (AID 165);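 further: 0% = growth equal to vehicle treated cultures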; details: S. cerevisiae cln2 rad14 strain, hits give high values
How it was run: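 The screen exposed genetically defined yeast (cln2 rad14) to test compounds and scored growth inhibition relative to vehicle-treated controls.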

[8] = NCI Yeast Anticancer Drug Screen. Data for the bub3 strain (AID 167); details: S. cerevisiae bub3 mutant strain, hits give high values
How it was run: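 Whole-cell yeast assay. The mutant strain was incubated with compounds, and growth inhibition was determined by comparison with vehicle-treated cells.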

[9] = NCI Yeast Anticancer Drug Screen. Data for the wt2 strain (AID 169);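 further: 0% = growth of vehicle-treated yeast cultures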; details: S. cerevisiae wt2 strain growth inhibition, hits give high values
How it was run: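 Steps: yeast strain treated with compound; growth recorded; inhibition calculated relative to cultures given vehicle alone.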

[10] = NCI Yeast Anticancer Drug Screen. Data for the mlh1 strain (AID 171);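 further: 0% = growth of vehicle-treated control cultures of the same strain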; details: S. cerevisiae mlh1 strain growth inhibition, hits give high values
How it was run: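 Yeast screen: mutant strain plus compound, growth scored against vehicle control wells.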

[11] = NCI Yeast Anticancer Drug Screen. Data for the sgs1 strain (AID 173);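 further: 0% = growth of vehicle-only control cultures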; details: S. cerevisiae sgs1 mutant, hits give high values
How it was run: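 Inhibition of yeast growth served as the measure. The mutant strain was treated with each compound, and growth was normalised to cultures receiving vehicle alone.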

[12] = NCI Yeast Anticancer Drug Screen. Data for the mlh1 rad18 strain (AID 175); details: S. cerevisiae mlh1 rad18 strain growth inhibition, hits give high values
How it was run: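 Compound-treated yeast growth, normalised to vehicle controls. Strain bears defined DNA repair mutations.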

[13] = NCI Yeast Anticancer Drug Screen. Data for the rad18 strain (AID 177); details: S. cerevisiae rad18 mutant growth inhibition, hits give high values
How it was run: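 Inhibition values reflect reduced yeast growth compared with vehicle-treated controls, using a strain engineered with a DNA damage repair defect.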

[14] = NCI Yeast Anticancer Drug Screen. Data for the rad14 strain (AID 159);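 further: 0% = growth of vehicle-treated control cultures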; details: S. cerevisiae rad14 strain growth inhibition, hits give high values
How it was run: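 Here, inhibition of yeast growth was measured after compound exposure, using a strain with a genetic defect in DNA damage repair and vehicle-treated cultures as the reference.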

[15] = NCI Yeast Anticancer Drug Screen. Data for the CLN2oe strain (AID 163);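 further: 0% = growth of vehicle-only control cultures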; details: S. cerevisiae CLN2oe strain, hits give high values
How it was run: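 Strain altered in cell-cycle control, incubated with compound; growth compared to solvent-treated controls.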

[16] = NCI Yeast Anticancer Drug Screen. Data for the mgt1 strain (AID 153); details: S. cerevisiae mgt1 mutant growth inhibition, hits give high values
How it was run: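 Read-out: yeast growth inhibition vs vehicle control. Strain mgt1, drawn from a panel altered in DNA damage repair or cell cycle control.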

[17] = at 5.0 µM (retest, dose inferred, filed as 0.5)
[18] = at 50.0 µM (retest, dose inferred, filed as 5.0)

Measured: growth inhibition

CCN(CC)CC(O)c1cc(-c2ccc(Cl)cc2)nc2c(-c3ccccc3)cccc12 (stereo not drawn)
active: [1]; at 11.0 µM 98% | [1]; at 33.0 µM 98% | [1]; at 100.0 µM 93% | [2]; at 11.0 µM 98% | [2]; at 33.0 µM 98% | [2]; at 100.0 µM 95% | [3]; at 11.0 µM 96% | [3]; at 33.0 µM 98% | [3]; at 100.0 µM 95% | [4]; at 11.0 µM 98% | [4]; at 33.0 µM 98% | [4]; [18] 94% | [4]; at 50.0 µM 94.7% | [4]; at 100.0 µM 93% | [5]; at 11.0 µM 98% | [5]; at 33.0 µM 98% | [5]; [18] 98% | [5]; at 50.0 µM 87.9% | [5]; at 100.0 µM 96% | [6]; [18] 97% | [6]; at 50.0 µM 97.7% | [7]; [18] 91% | [8]; at 11.0 µM 98% | [8]; at 33.0 µM 97% | [8]; [18] 95% | [8]; at 100.0 µM 92% | [9]; at 11.0 µM 99% | [9]; at 33.0 µM 98% | [9]; at 100.0 µM 94% | [10]; at 11.0 µM 99% | [10]; at 33.0 µM 98% | [10]; at 100.0 µM 95% | [11]; at 11.0 µM 98% | [11]; at 33.0 µM 98% | [11]; at 100.0 µM 96% | [12]; [18] 96% | [12]; at 50.0 µM 99.2% | [13]; at 11.0 µM 98% | [13]; at 33.0 µM 98% | [13]; at 100.0 µM 95%
inactive: [1]; at 1.2 µM -1% | [1]; at 3.7 µM -1% | [2]; at 1.2 µM 0% | [2]; at 3.7 µM -2% | [3]; at 1.2 µM -1% | [3]; at 3.7 µM 7% | [4]; at 1.2 µM 1% | [4]; at 3.7 µM 6% | [4]; [17] 48% | [5]; at 1.2 µM -8% | [5]; at 3.7 µM -3% | [5]; [17] 32% | [6]; [17] 41% | [7]; [17] 6% | [7]; at 50.0 µM 8.2% | [8]; at 1.2 µM 1% | [8]; at 3.7 µM -5% | [8]; [17] 22% | [8]; at 50.0 µM 46.3% | [9]; at 1.2 µM -2% | [9]; at 3.7 µM -4% | [10]; at 1.2 µM -2% | [10]; at 3.7 µM 2% | [11]; at 1.2 µM -1% | [11]; at 3.7 µM 3% | [12]; [17] 59% | [13]; at 1.2 µM -2% | [13]; at 3.7 µM -1%

COC(=O)c1ccc2c(c1)Cc1ccccc1-2
active: [4]; at 50.0 µM 72.5%
inactive: [1]; at 1.2 µM -1% | [1]; at 3.7 µM 5% | [1]; at 11.0 µM 11% | [1]; at 33.0 µM 19% | [1]; at 100.0 µM 28% | [2]; at 1.2 µM -3% | [2]; at 3.7 µM -5% | [2]; at 11.0 µM -3% | [2]; at 33.0 µM -2% | [2]; at 100.0 µM -2% | [3]; at 1.2 µM 2% | [3]; at 3.7 µM 10% | [3]; at 11.0 µM 25% | [3]; at 33.0 µM 39% | [3]; at 100.0 µM 43% | [4]; at 1.2 µM 2% | [4]; at 3.7 µM 10% | [4]; [17] 0% | [4]; at 11.0 µM 13% | [4]; at 33.0 µM 12% | [4]; [18] -11% | [4]; at 100.0 µM 32% | [14]; at 1.2 µM -3% | [14]; at 3.7 µM -6% | [14]; at 11.0 µM -4% | [14]; at 33.0 µM -3% | [14]; at 100.0 µM -6% | [6]; [17] -5% | [6]; [18] -4% | [6]; at 50.0 µM 46.9% | [15]; at 1.2 µM -1% | [15]; at 3.7 µM 0% | [15]; at 11.0 µM -4% | [15]; at 33.0 µM -3% | [15]; at 100.0 µM -11% | [7]; [17] 35% | [7]; [18] 0% | [7]; at 50.0 µM 29.4% | [8]; at 1.2 µM -7% | [8]; at 3.7 µM -7% | [8]; [17] 0% | [8]; at 11.0 µM 3% | [8]; at 33.0 µM 3% | [8]; [18] -1% | [8]; at 50.0 µM 41.2% | [8]; at 100.0 µM 19% | [9]; at 1.2 µM -3% | [9]; at 3.7 µM -2% | [9]; at 11.0 µM -4% | [9]; at 33.0 µM 3% | [9]; at 100.0 µM 28% | [11]; at 1.2 µM -3% | [11]; at 3.7 µM -4% | [11]; at 11.0 µM -1% | [11]; at 33.0 µM 3% | [11]; at 100.0 µM 17% | [12]; [17] -2% | [12]; [18] 6% | [12]; at 50.0 µM 45.6% | [13]; at 1.2 µM -1% | [13]; at 3.7 µM 1% | [13]; at 11.0 µM 6% | [13]; at 33.0 µM 4% | [13]; at 100.0 µM 9%

Cc1ccc(Nc2n[nH]c(=S)s2)cc1
active: [1]; at 33.0 µM 74% | [1]; at 100.0 µM 94% | [2]; at 100.0 µM 92% | [16]; at 100.0 µM 94% | [4]; at 33.0 µM 72% | [4]; [18] 80% | [4]; at 50.0 µM 87% | [4]; at 100.0 µM 93% | [5]; at 50.0 µM 86% | [5]; at 100.0 µM 93% | [14]; at 33.0 µM 81% | [14]; at 100.0 µM 95% | [6]; [18] 91% | [15]; at 100.0 µM 91% | [7]; [18] 94% | [8]; [18] 91% | [8]; at 100.0 µM 93% | [10]; at 100.0 µM 92%
inactive: [1]; at 1.2 µM -2% | [1]; at 3.7 µM 2% | [1]; at 11.0 µM 6% | [2]; at 1.2 µM -21% | [2]; at 3.7 µM -12% | [2]; at 11.0 µM -19% | [2]; at 33.0 µM 35% | [16]; at 1.2 µM -6% | [16]; at 3.7 µM -5% | [16]; at 11.0 µM -3% | [16]; at 33.0 µM 65% | [4]; at 1.2 µM 5% | [4]; at 3.7 µM -1% | [4]; [17] 44% | [4]; at 11.0 µM 0% | [5]; at 1.2 µM -13% | [5]; at 3.7 µM -29% | [5]; [17] 39% | [5]; at 11.0 µM -27% | [5]; at 33.0 µM 13% | [5]; [18] 55% | [14]; at 1.2 µM -14% | [14]; at 3.7 µM -28% | [14]; at 11.0 µM -11% | [6]; [17] 1% | [15]; at 1.2 µM 11% | [15]; at 3.7 µM 2% | [15]; at 11.0 µM 3% | [15]; at 33.0 µM 40% | [7]; [17] 60% | [8]; at 1.2 µM 1% | [8]; at 3.7 µM -12% | [8]; [17] 45% | [8]; at 11.0 µM -3% | [8]; at 33.0 µM 53% | [10]; at 1.2 µM -10% | [10]; at 3.7 µM -34% | [10]; at 11.0 µM -23% | [10]; at 33.0 µM 29% | [11]; at 1.2 µM -34% | [11]; at 3.7 µM -36% | [11]; at 11.0 µM -25%
